PubChem BioAssay (NCATS)
Records with an inconclusive call do not appear. A number with no mark means an inactive call. Activity calls are given as the source filed them. The call rests on the fitted dose curve; in most records, active means well fitted cell-killing curve with a large enough effect; inconclusive means small, poorly fitted or top-dose-only effect, or effect the other way; inactive means no such curve, though single readings can be large or run the other way.
Potency means the concentration at half of the fitted maximal effect.

Assay: Quantitative High-Throughput drug screen in 47 multiple myeloma cell lines against the NCATS MIPE library collection: KMS28PE_JCRB cell viability assay (AID 1918983); further: nearly all actives have a fitted effect of over 35% in size
Conditions: KMS28PE multiple myeloma viability, CellTiter-Glo ATP, 48 h; series mostly up to 45.8 µM; viability, % of DMSO control: at the top concentration
From the text: PI: Beverly A. Mock Ph.D.
Laboratory of Cancer Biology and Genetics,
Center for Cancer Research, National Cancer Institute,
National Institute of Health, Bethesda, Maryland
Drug resistance and disease progression are common in multiple myeloma (MM) patients, underscoring the need for new therapeutic combinations. […] We hypothesized that effective combinations would reduce MYC expression and enhance p16 activity. […] These preclinical data identify potentially useful drug combinations for evaluation in drug-resistant MM and reveal potential mechanisms of combined drug sensitivity.
Described herein is the primary MIPE qHTS used to cherrypick compounds. Validated compounds were then further tested for potential synergistic activiy.
[1] Peat TJ, Gaikwad SM, Dubois W, Gyabaah-Kessie N, Zhang S, Gorjifard S, Phyo Z, Andres M, Hughitt VK, Simpson RM, Miller MA, Girvin AT, Taylor A, Williams D, D'Antonio N, Zhang Y, Rajagopalan A, Flietner E, Wilson K, Zhang X, Shinn P, Klumpp-Thomas C, McKnight C, Itkin Z, Chen L, Kazandijian D, Zhang J, Michalowski AM, Simmons JK, Keats J, Thomas CJ, Mock BA. Drug combinations identified by high-throughput screening promote cell cycle transition and upregulate Smad pathways in myeloma. Cancer Lett. 2023 Aug 1;568:216284. doi: 10.1016/j.canlet.2023.216284. Epub 2023 Jun 24. PMID: 37356470; PMCID: PMC10408729.
SEQUENCE No. (e.g., 1, 2, 3, etc.); […] (e.g., Cells, Incubation, Reagent, etc.); VALUE and DESCRIPTION.
1; Cells; 5 uL; white, solid bottom 1536-well Greiner assay plate.
2; Compounds; 23 nL; Kalypsis pin tool (Wako USA) equipped with a 1536-well pin head to transfer to the assay plates.
3; Incubation; 48 hours; 37C incubation.
4; Reagent;5uL; CellTiter Glo (Promega).
5; Detector; 425V; Luminescence; Viewlux PerkinElmer.
NOTES (numbers refer to Sequence numbers above)
1. The cell-based screening methods employed in this study were like those previously published. Briefly, the corresponding myeloma cell lines were screened in 1,536-well plates with 500 cells, 5-uL per well for inhibition of cell viability (assessed by measuring ATP levels with CellTiterGlo).
2. NCATS MIPE 4.0 library of approved and investigational drugs were added using the Kalypsis pin tool. Wells treated with DMSO only for 100% viability and media only for 0% viability were used as controls.
3. The assay plates were covered and incubated for 48 hours in a 37C, 5% CO2 incubator with controlled humidity.
4. After 48 hours, CellTilter-GloTM luminescent substrate mix (Promega) reagent was added to the assay plate and plates we incubated for 5 min at room temperature.
5. Signal was measured as median relative luminescence units on a ViewLux (PerkinElmer) multiplate reader.
[1] Heske CM, Davis MI, Baumgart JT, Wilson K, Gormally MV, Chen L, Zhang X, Ceribelli M, Duveau DY, Guha R, Ferrer M, Arnaldez FI, Ji J, Tran HL, Zhang Y, Mendoza A, Helman LJ, Thomas CJ. Matrix Screen Identifies Synergistic Combination of PARP Inhibitors and Nicotinamide Phosphoribosyltransferase (NAMPT) Inhibitors in Ewing Sarcoma. Clin Cancer Res. 2017 Dec 1;23(23):7301-7311. doi: 10.1158/1078-0432.CCR-17-1121. Epub 2017 Sep 12. PMID: 28899971; PMCID: PMC6636827.
With `CCCC(C)(COC(N)=O)COC(=O)NC(C)C` (configuration not stated) the “viability, % of DMSO control” value was 127%.
For `CN(C)CCN(C)CCc1ccc(Cl)c(Cl)c1`, the “viability, % of DMSO control” value was 117%.
With `NCC1(CC(=O)O)CCCCC1` the “viability, % of DMSO control” value was 131%.
With `N[C@@H](Cc1ccc(N(CCCl)CCCl)cc1)C(=O)O` the Potency was 16.6 µM (active).
In the case of `Fc1ccc(C(OCCN2CCN(CCCc3ccccc3)CC2)c2ccc(F)cc2)cc1`, the Potency is reported as 23.5 µM (active).
For `O=C1CC[C@@]2(O)[C@H]3Cc4ccc(O)c5c4[C@@]2(CCN3CC2CC2)[C@H]1O5`, the “viability, % of DMSO control” value was 104%.
For `O=c1[nH]c2ccccc2n1CCCN1CCC(n2c(=O)[nH]c3cc(Cl)ccc32)CC1`, the “viability, % of DMSO control” value was 103%.
In the case of `C[C@@H]1[C@@H](C(=O)C[C@H]2O[C@@H]3O[C@]4(C)CC[C@@H]5[C@H](C)CC[C@@H]([C@H]2C)[C@@]35OO4)O[C@@H]2O[C@]3(C)CC[C@H]4[C@H](C)CC[C@@H]1[C@@]24OO3`, the Potency is reported as 0.418 µM (active).
With `CNC(=O)N1N=C(c2ccc(N)cc2)c2cc3c(cc2CC1C)OCO3` (configuration not stated) the Potency was 4.69 µM (active).
With `COC[C@H]1OC(=O)c2coc3c2[C@@]1(C)C1=C(C3=O)C2CCC(=O)[C@@]2(C)C[C@H]1OC(C)=O` (some centres not stated) the Potency was 6.62 µM (active).
In the case of `CN(C)CCc1ccc(O)cc1`, the “viability, % of DMSO control” value is reported as 110%.
In the case of `C[C@@H]1O[C@@H](O[C@H]2C[C@@H](O)[C@]3(CO)[C@H]4[C@H](O)C[C@]5(C)[C@@H](C6=CC(=O)OC6)CC[C@]5(O)[C@@H]4CC[C@]3(O)C2)[C@H](O)[C@H](O)[C@H]1O`, the Potency is reported as 0.0209 µM (active).
With `C[C@@H]1[C@@H](CC(C[C@H]2O[C@@H]3O[C@]4(C)CC[C@@H]5[C@H](C)CC[C@@H]([C@H]2C)[C@@]35OO4)C[S+](=O)([O-])c2ccc(COC(=O)N(C)C)cc2)O[C@@H]2O[C@]3(C)CC[C@H]4[C@H](C)CC[C@@H]1[C@@]24OO3` (some centres not stated) the Potency was 0.209 µM (active).
In the case of `O=C(O)C(=O)c1cn(Cc2ccccc2)c2ccc(-c3ccc(OC(F)(F)F)cc3)cc12`, the Potency is reported as 3.32 µM (active).
With `Cc1cccc(C)c1NC(=O)CN1CCCC1=O` the “viability, % of DMSO control” value was 110%.
With `Cc1sc2c(c1C)C(c1ccc(Cl)cc1)=N[C@@H](CC(=O)OC(C)(C)C)c1nnc(C)n1-2` the Potency was 0.235 µM (active).
For `COc1ccc(C(=O)c2c(C)n(CCN3CCOCC3)c3ccccc23)cc1`, the “viability, % of DMSO control” value was 130%.
In the case of `COC[C@@H](NC(C)=O)C(=O)NCc1ccccc1`, the “viability, % of DMSO control” value is reported as 124%.
For `COC1(CS(=O)c2ccccc2)CCN(CCc2c[nH]c3ccc(F)cc23)CC1` (configuration not stated), the Potency was 8.33 µM (active).
In the case of `CNCC(O)c1ccc(O)cc1` (configuration not stated), the “viability, % of DMSO control” value is reported as 124%.
For `CNC(=O)c1ccc(N2C(=S)N(c3ccc(C#N)c(C(F)(F)F)c3)C(=O)C23CCC3)cc1F`, the “viability, % of DMSO control” value was 153%.
With `Cn1c(CCCC(=O)O)nc2cc(N(CCCl)CCCl)ccc21` the Potency was 7.43 µM (active).
